Results taken from ChEMBL document CHEMBL1157539, “Thousands of chemical starting points for antimalarial lead identification” (Nature, 2010).

Key:
Type in all cases: functional
[1] = test system: Plasmodium falciparum; assay: GSK_TCMDC: Inhibition of Plasmodium falciparum 3D7 in whole red blood cells, using parasite LDH activity as an index of growth. Test compounds present at 2uM
[2] = test system: Plasmodium falciparum; assay: GSK_TCMDC: Inhibition of Plasmodium falciparum Dd2 in whole red blood cells, using parasite LDH activity as an index of growth. Test compounds present at 2uM
[3] = test system: HepG2; assay: GSK_TCMDC: Percent inhibition of human HepG2 cell line. Test compounds present at 10uM.

| SMILES | Inhibition [1] | Inhibition [2] | Inhibition [3] |
| --- | --- | --- | --- |
| O=C(CCCCCNC(=O)c1ccc(O)c(-c2cccc(C(F)(F)F)c2)c1)NCCN1CCCCC1 | 99% | 0% | 0% |
| CN1CCN(c2ccc(Nc3ncc(Cl)c(Nc4cccnc4C(N)=O)n3)cc2)CC1.Cl | 95% | 97% | 99% |
| O=C(Nc1ccc(CN2CCN(S(=O)(=O)c3cccc(Cl)c3)CC2)cc1)c1cccs1.O=C(O)C(F)(F)F | 84% | 41% | 9% |
| Nc1ncc(-c2ccsc2)c2ccc(-c3cnc[nH]3)cc12 | 100% | 70% | 31% |
| O=C(O)/C=C\C(=O)O.OCCN1CCN(C2Cc3ccc(F)cc3Sc3ccc(Cl)cc32)CC1 (stereo not given) | 98% | 26% | 56% |
| CC(C)c1cccc(OCC2CCN(c3ncc(C(=O)Nc4ccccc4)cc3Cl)CC2)c1 | 89% | 88% | 9% |
| CCCc1cc(Cc2cnc(N)nc2N)cc(OC)c1OC | 87% | 4% | 2% |
| O=C(O)C(F)(F)F.OC1CCCN(Cc2ccc(-c3ccc(-c4nc5cc(F)ccc5[nH]4)cc3)cc2)C1 (stereo not given) | 100% | 79% | 55% |
| Clc1ccc2c(NCc3ccc4c(c3)OCO4)ccnc2c1 | 100% | 97% | 6% |
| COc1ccc(Nc2nc(NCc3cccc(NS(C)(=O)=O)c3)cc(-c3ccc(OC)cc3)n2)cc1 | 84% | 5% | 0% |
| COc1cccc(-c2ccc3ccnc(N)c3c2)c1.O=C(O)C(F)(F)F | 100% | 93% | 40% |
| CC(C)C[C@H](Nc1ccc(C#N)c2ccccc12)C(=O)NC(C)(C)C12CC3CC(CC(C3)C1)C2.O=C(O)C(F)(F)F | 96% | 30% | 19% |
| O=C(NC1CCCCC1)N(Cc1ccc(-c2ccc(CNCc3ccc4c(c3)OCO4)cc2)cc1)C1CCN(Cc2ccccc2)CC1.O=C(O)C(F)(F)F | 100% | 72% | 28% |
| CC(C)(C)C1=CC(=NNC(=O)c2ccncc2)C=C(C(C)(C)C)C1=O | 99% | 99% | 47% |
| CCn1c(-c2nc(-c3ccc4c(c3)OCO4)cnc2N)nc2cnccc21 | 100% | 98% | 94% |
| CCN(C)CCCn1c(N(C)C)nc2cc(-n3cnc4cc(-c5ccc(Cl)cc5)sc4c3=O)ccc21.O=C(O)C(F)(F)F | 80% | 12% | 83% |
| Cl.Oc1ccc(Nc2nc(N3CCCC3)c3ccccc3n2)cc1 | 100% | 100% | 10% |
| Cc1ccc(CN2CCN(c3cc4c(cc3Cl)CCN4C(=O)Cc3ccc(NC(=O)c4ccc(C(F)(F)F)cc4)cc3)CC2)cc1 | 88% | 0% | 15% |
| COc1cccc(NC(=O)c2ccc(NCCCN3CCC(C)CC3)c([N+](=O)[O-])c2)c1 | 100% | 46% | 9% |
| COCCNCc1ccc(-c2ccccc2CNC2CCN(Cc3ccccc3)CC2)cc1.O=C(O)C(F)(F)F | 97% | 28% | 17% |

| SMILES | Inhibition [1] | Inhibition [2] | Inhibition [3] |
| --- | --- | --- | --- |
| Cc1cc(CNCCCCCCNCc2ccc(-c3ccccc3)cc2)ccc1O | 98% | 0% | 90% |
| Cc1cccc2nc(-c3ccc(-c4ccc(CNCCNC(=O)c5ccnn5C)cc4)s3)[nH]c12.O=C(O)C(F)(F)F | 100% | 97% | 20% |
| CCCCCCN1CCN(Cc2cccc(NC(=O)c3cccc(OCC)c3)c2)CC1.O=C(O)C(F)(F)F | 85% | 48% | 65% |
| COc1cc2c(cc1C(F)(F)F)N(C(=O)Nc1cc(F)cc(-c3cccnn3)c1)CC2 | 90% | 34% | 21% |
| CC(C)NCc1cccc(-c2cccc(NC(=O)c3cccc(C#N)c3)c2)c1.O=C(O)C(F)(F)F | 99% | 22% | 12% |
| C=CC[C@@H](C(=O)OCC)[C@@H]1[C@@H](N(CC=C)C(=O)OC(C)(C)C)CCN1C(=O)OCc1ccccc1 | 92% | 68% | 2% |
| COc1ccc(-c2ccc(NC(=O)c3ccc(C#N)cc3)cc2)cc1CNC(C)C.O=C(O)C(F)(F)F | 100% | 38% | 19% |
| Fc1ccc2[nH]c(-c3cccc(-c4ccc(CN5CCN(CCN6CCOCC6)CC5)cc4)c3)nc2c1.O=C(O)C(F)(F)F | 100% | 100% | 30% |
| COc1ccc(CNC(=O)Nc2cc3cc(-c4ccc(CN(C)C)cc4)ccc3n3c(C)nnc23)cc1 | 93% | 80% | 99% |
| CCc1sc(CN(CCCNc2cc(=O)c3ccccc3[nH]2)Cc2sc(CC)c(Br)c2-c2ccsc2)c(-c2ccsc2)c1Br.Cl | 99% | 98% | 10% |
| COc1ccccc1CCNc1nc(C)cc(N[C@@H](CC(C)C)C(=O)NCCc2ccccc2)n1.O=C(O)C(F)(F)F | 97% | 81% | 12% |
| O=C(O)C(F)(F)F.OCC1CCN(Cc2ccc(-c3ccc(-c4nc5cc(F)ccc5[nH]4)s3)cc2)CC1 | 100% | 98% | 14% |
| Cc1cc(N)c2cc(NC(=O)/C=C/c3ccccc3Cl)ccc2n1 | 100% | 98% | 81% |
| COc1ccc2[nH]c(C)cc(=NN=Cc3cc(OC)c(OC)cc3OC)c2c1 | 100% | 56% | 1% |
| CC(C)(C)CC(C)(C)c1ccc(O)c(CNC2CCCCC2)c1.Cl | 98% | 99% | 92% |
| O=C(O)C(F)(F)F.O=S(=O)(NCCN1CCCC1)c1ccc(-c2cccc(CNCc3ccc(F)cc3)c2)cc1 | 100% | 41% | 76% |
| Cc1ccc2nc(C)cc(NC(=O)Nc3ccc(N(C)C)cc3)c2c1 | 100% | 41% | 12% |
| FC(F)(F)c1ccc2[nH]c(-c3cccc(-c4ccc(CNCc5ccccc5)cc4)c3)nc2c1.O=C(O)C(F)(F)F | 100% | 99% | 25% |
| CC(C)(C)c1ccc(-c2cc3c(ccc4nc(N)nc(N)c43)[nH]2)cc1 | 100% | 100% | 100% |
| COc1ccc(-c2ccc(NC(=O)c3cccc(Cl)c3)cc2)cc1CN(C)CCO.O=C(O)C(F)(F)F | 89% | 52% | 39% |

| SMILES | Inhibition [1] | Inhibition [2] | Inhibition [3] |
| --- | --- | --- | --- |
| CCCc1cc(N2CCC(N3CCCC3)CC2)nc(Nc2ccc(Cl)cc2)n1 | 96% | 9% | 29% |
| COc1ccc(CNC2CCN(C)CC2)cc1-c1ccc(S(=O)(=O)NC2CCC2)c(C)c1.O=C(O)C(F)(F)F | 100% | 96% | 24% |
| O=C(/C=C/c1ccccc1Cl)Nc1ccc(Br)c(OCCN2CCC(O)(c3ccccc3)CC2)c1.O=C(O)C(=O)O | 100% | 85% | 39% |
| CN1CCN(CCCN(Cc2ccc(-c3cccc(CNC4CCCC4)c3)cc2)C(=O)/C=C/c2ccccc2)CC1.O=C(O)C(F)(F)F | 100% | 87% | 36% |
| CN1CCN(c2ccnc3ccc(NC(=O)Nc4ccc5c(c4)CCCC5=O)cc23)CC1 | 100% | 90% | 8% |
| Cc1ccc(-c2ccn(Cc3cccc(OCc4ccccc4)c3)n2)cn1.Cc1ccc(-c2ccnn2Cc2cccc(OCc3ccccc3)c2)cn1 | 82% | 64% | 0% |
| CC(C)CCNC(=O)C1Cc2c([nH]c3cc(Br)ccc23)C2(CCN(CCc3ccccc3)CC2)N1 (stereo not given) | 97% | 48% | 14% |
| COc1cccc(OCC2CCCN(CCCCNC(=O)c3ccc(NC(=O)c4ccc(Cl)cc4)cc3)C2)c1 (stereo not given) | 100% | 49% | 33% |
| O=C(N[C@@H](Cc1ccccc1)[C@H](O)CNCCC(F)(F)F)c1cccc(CCC2CC2)c1 | 87% | 13% | 0% |
| O=C(O)C(F)(F)F.O=[N+]([O-])c1cccc(CNC2CCN(Cc3ccc4ccccc4c3)CC2)c1 | 100% | 22% | 12% |
| Cc1c(S(=O)(=O)Nc2cccc(CCN3CCCCC3CCN3CCCC3)c2)sc2ccc(Cl)cc12 (stereo not given) | 93% | 10% | 22% |
| COc1cccc2cc(C(=O)N[C@@H](CC(C)C)C(=O)N[C@H](/C=N/NC(=O)Cc3cccnc3)CCc3ccccc3)oc12 | 82% | 54% | 6% |
| Cc1cc(C)cc(-n2c(C)cc(/C=C3\SC(=Nc4ccc(Cl)cc4)NC3=O)c2C)c1 | 97% | 97% | 12% |
| CC(=Nc1ccc(Cl)c(Cl)c1)N(C)C.Cl | 98% | 0% | 0% |
| CC(C)C[C@H](NC(=O)c1cc2ccccc2s1)C(=O)N[C@H]1CCN(Cc2ccc(OCCCN(C)C)c(Cl)c2)C1.O=C(O)C(F)(F)F | 100% | 89% | 83% |
| COCCNCc1ccc(-c2ccc3c(Nc4ccc(Cl)cc4F)ccnc3c2)o1 | 100% | 100% | 15% |
| COCCNCc1cccc(-c2ccc3nccc(Nc4cc(O)ccc4C)c3c2)c1 | 100% | 92% | 0% |
| CC(Nc1ncc(-c2ccsc2)c(-c2nccs2)n1)c1ccc2c(c1)OCCO2 (stereo not given) | 81% | 66% | 14% |
| O=C(CCN1CCCCC1)Nc1ccc(Nc2nccc(NCC(O)c3ccccc3)n2)cc1 (stereo not given) | 100% | 60% | 18% |
| O=C(NC1CC1)c1cnc(N2CCC(c3ccccc3)CC2)c(Cl)c1.O=C(O)C(F)(F)F | 94% | 95% | 6% |
